# Bioassay records from PubChem BioAssay.
# Hits are enriched below; roughly 3.6% of the tested compounds scored in any of these assays.
# D1 potentiator: human D1 dopamine receptor positive modulation | potentiation, % at 10 µM | P21728 | 360,000 tested, 0.036% active | AID 504651 | HEK293 TREx D1 cells, calcium flux, dopamine EC20 potentiation; in the data active = potentiation above about 30%; also: 0% is about no effect
# TRHR enhancer: allosteric enhancers of human TRH receptor | P34981 | TRHR cells, fluo-8 calcium fluorescence, EC20 TRH enhancement | enhancement, % at 2 µM | 360,000 tested, 0.66% active | AID 493056; in the data active = enhancement above about 30%; also: 0% is about no effect
# Target sequence (P34981 whole entry, looked up): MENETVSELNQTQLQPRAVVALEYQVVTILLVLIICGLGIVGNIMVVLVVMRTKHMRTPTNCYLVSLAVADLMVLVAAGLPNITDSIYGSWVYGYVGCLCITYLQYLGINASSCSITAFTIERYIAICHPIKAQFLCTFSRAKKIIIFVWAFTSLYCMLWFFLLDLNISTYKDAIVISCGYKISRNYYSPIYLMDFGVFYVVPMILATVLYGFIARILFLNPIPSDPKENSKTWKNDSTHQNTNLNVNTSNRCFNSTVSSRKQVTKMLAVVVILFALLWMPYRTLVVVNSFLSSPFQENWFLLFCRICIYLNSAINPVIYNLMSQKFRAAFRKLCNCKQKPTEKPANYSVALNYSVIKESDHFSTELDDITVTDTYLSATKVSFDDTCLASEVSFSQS
#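 Enhancer read-out: after compound pinning and an initial kinetic agonist-mode read, an EC20 of TRH (10 nM final) was injected and fluo-8 calcium signal (Ex 480/Em 530) followed at 1 s/cycle for 100 cycles in TRHR-expressing cells.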
# D1 agonist: agonists of human D1 dopamine receptor; 360,000 tested, 1% active; activation, % at 2 µM; HEK293 T-REx D1 cells, calcium flux, agonist mode; also: 0% is about no effect
#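 Inducible HEK293 T-REx D1 cells, force-coupled to calcium signalling, were plated at 4000 cells/well with tetracycline and held overnight at 30 C. After no-wash calcium dye loading, compound-evoked calcium rise over 180 s flagged agonists.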
# LDHA inh: blocks human lactate dehydrogenase A; P00338; purified LDHA, NADH/diaphorase-resazurin fluorescence; stronger effect = lower value; activity change, % (values are at about 110 or 230 µM); 480,000 tested, 0.15% active; AID 1347041; in the data active = activity change below about -30%;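 also: plate controls were DMSO wells for no effect and wells without enzyme for full effect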
#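 Human LDH5 (2 nM) was incubated with 0.06 mM NADH and 0.2 mM pyruvate for 5 min at room temperature in Tris pH 7.4. Remaining NADH was coupled through diaphorase/resazurin, and resorufin fluorescence was read at 0 and 20 min.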
# D1 antag: antagonists of human D1 dopamine receptor | activity change, negative = inhibition, % at 10 µM | 360,000 tested, 3.2% active | HEK293 TREx D1 cells, calcium flux, dopamine EC80; stronger effect = lower value; in the data active = activity change below about -30%; also: % is scaled to controls: 0 for no effect and ±100 for the full control effect
#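 Antagonism measured as reduced calcium response to an EC80 dopamine addition following 180 s compound pre-read; cells were inducible HEK293 Trex D1 plated overnight at 30 C, read kinetically at 1 cycle/sec.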
# TRHR agonist: agonists of human TRH receptor | activation, % at 2 µM | TRHR cells, calcium flux fluo-8, FDSS agonist mode | P34981 | 360,000 tested, 0.18% active; also: 0% is about no effect
#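 Fluo-8-loaded TRHR cells; 10 s baseline, compound added, kinetic Ca2+ fluorescence read 1/s, agonist mode.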
# An asterisk follows results filed as active; / = not tested or not shown. Rule as the data show it, unless noted: active = activation above about 30%; inactive = the rest.
SMILES,D1 potentiator,TRHR enhancer,D1 agonist,LDHA inh,D1 antag,TRHR agonist
CCOC(=O)/C(=C/C=C1\Sc2cc(C)c(C)cc2N1CC)C(C)=O,8.8,21.5,348.5*,-5.3,-11.8,249.5*
CCOc1ccccc1C(=O)NCC(=O)NNC(=O)c1cccc(S(=O)(=O)Nc2ccc(OC)cc2)c1,-4.9,2.4,0.6,-9.9,-20.5,0.0
CN1/C(=C\C(=O)c2cccc(S(=O)(=O)N3CCCCC3)c2)C(C)(C)c2ccccc21,-6.6,30.2*,1.4,-4.3,-4.5,0.5
CCOc1ccc(Sc2cc(C(=O)NC(C)c3ccccc3)c3ccccc3n2)cc1 (stereo unspecified),-3.2,-6.5,-3.1,-4.0,-30.4*,0.6
CCOC(=O)C1=C(c2ccccc2)N=c2s/c(=C\c3cc(OC)c(OC)c(OC)c3)c(=O)n2C1c1cccs1 (stereo unspecified),-4.0,-4.2,240.2*,2.0,-1.4,0.5
COc1ccccc1CNS(=O)(=O)c1ccc2c(c1)N(C(C)=O)CCO2,2.0,7.9,-0.6,1.8,-5.3,0.0
O=C(CN1C(=O)CSc2ccc(C(F)(F)F)cc21)Nc1ccccc1,-2.8,-3.1,30.1*,-4.2,-5.1,3.0
Cc1ccc(Cn2c(SCc3ccc(C(=O)NCCc4ccccc4)cc3)nc3ccncc32)cc1,-2.6,-1.1,17.2,4.2,-9.8,2.1
CC(=O)Nc1ccc(OCC(O)Cn2cnc3ccccc32)cc1 (stereo unspecified),-3.6,2.1,2.2,-6.7,-11.5,0.5
Cc1ccc(C)c(CNC(=O)C2CCCCN2S(=O)(=O)c2ccc(F)cc2)c1 (stereo unspecified),-5.5,-1.1,44.1*,-2.6,-37.4*,-0.9
C=CCOC(=O)C(=O)/C=C/c1c(C)n(C)n(-c2ccccc2)c1=O,1.4,-2.7,-4.3,1.7,-40.3*,0.4
Cc1ccc(N2C(=O)N(Cc3ccc4c(c3)OCO4)c3ccccc3S2(=O)=O)cc1,/,/,/,10.7,/,/
Cc1cccc(NC(=O)CSc2nc3ccc(NC(=O)COc4ccc(Cl)cc4)cc3s2)c1,-1.0,4.2,10.7,-6.5,-32.0*,2.3
COc1ccccc1C(=O)Oc1c(Cl)cc(C#N)cc1OC,/,/,/,2.0,/,/
CC(C)c1noc(CN2CCN(c3cccc(F)c3C#N)CC2)n1,/,/,/,1.0,/,/
CCCCCCCCCCC[N+](C)(C)CC/C=C1/c2ccccc2Sc2ccc(Cl)cc21,-8.8,0.7,48.0*,1.7,-8.2,2.5
CN1CCN(/N=C/c2ccc(-c3ccc([N+](=O)[O-])cc3Cl)o2)CC1,-8.9,3.5,52.1*,-9.9,-7.9,12.0
Cc1cc(NC(=O)CN2C(=O)c3ccccc3S2(=O)=O)no1,-3.5,30.2*,2.1,-17.1,17.6,0.1
COc1ccc(C(=O)Nc2ccc(C(=O)NC(C)(C)C)cc2)cc1,/,/,/,4.6,/,/
Cc1ccn2c(Nc3c(C)cccc3C)c(-c3ccc(Cl)s3)nc2c1,-3.6,-3.3,33.7*,3.2,1.1,12.3
O=C(CN1CCN(C(=O)C2COc3ccccc3O2)CC1)Nc1ccccc1 (stereo unspecified),-8.2,-2.6,2.6,-4.1,-33.1*,1.1
COC(=O)c1c(/N=C/N(C)C)sc2c1CCN(c1ncc(C(F)(F)F)cc1Cl)C2,-14.2,2.8,23.5,4.4,-30.8*,-0.2
COc1ccc(NC(=O)CN(c2ccc([N+](=O)[O-])cc2)S(=O)(=O)c2ccccc2)cc1,-11.3,1.4,32.7*,-0.1,3.1,-1.0
O=C(O)c1ccccc1-c1ccccc1C(=O)Nc1ccc(-c2nc3cc(Cl)ccc3o2)cc1,-4.1,1.1,6.5,-9.7,-30.5*,0.6
CCCCCn1c(-c2ccc(OC)c(OC)c2)nc2ccccc21,-3.0,5.2,57.2*,8.7,-46.6*,-1.5
SMILES,D1 potentiator,TRHR enhancer,D1 agonist,LDHA inh,D1 antag,TRHR agonist
C=CCNS(=O)(=O)c1ccc(C(=O)O)cc1,/,/,/,-1.8,/,/
O=C(Nc1ccc(Cl)cc1)c1cccs1,-7.0,2.2,1.4,-3.1,-39.4*,-0.4
O=C1CCC(C(=O)O)CC1,/,/,/,-3.6,/,/
O=C(Cc1ccc(S(=O)(=O)N2CCOCC2)s1)Nc1cc(C(F)(F)F)ccc1N1CCCC1,4.7,-10.4,28.8,-2.9,-0.2,-0.6
Cc1nnc(N2C(=O)C(O)=C(C(=O)c3ccco3)C2c2ccc(C(C)C)cc2)s1 (stereo unspecified),-2.2,-1.5,51.2*,1.3,-2.7,15.5
CC(=O)Cc1nsc(NC(=O)c2ccc(-c3ccc(Cl)cc3Cl)o2)n1,-8.7,4.2,4.3,-3.6,-30.7*,-0.2
Cc1ccc(C(=O)Nc2ccc(SC(F)F)cc2)s1,-5.1,-3.3,8.7,-7.0,-33.8*,0.8
c1ccc(CNc2ncnc3c2cnn3-c2ccccc2)cc1,-3.7,6.5,2.7,-7.7,-3.5,0.0
CCOC(=O)N1CCN(c2nc(-c3ccco3)cc(C(F)(F)F)n2)CC1,-6.8,1.3,2.3,-0.5,34.2,-0.3
COc1ccc(C(=O)/C=C/c2ccc(Br)cc2)cc1,/,/,/,2.0,/,/
CCOC(=O)c1ccc(N2C(=O)c3n[nH]c(C)c3C2c2ccc(OC)c(OC)c2)cc1 (stereo unspecified),-7.7,3.3,1.3,-3.2,-36.7*,-0.2
Cc1csc2nc3cc(C(N)=O)ccc3c(=O)n12,-1.8,-2.9,9.1,-2.6,-44.3*,-0.6
Cc1ccccc1-c1nc2ccc3ccccc3c2c2c1CCCC2,/,/,/,25.0,/,/
CCOC(=O)SC1=N/C(=C\c2ccc(N(C)C)cc2)C(=O)S1,-2.6,2.8,32.8*,3.2,-8.0,10.6
CN1CCN(CCCN2c3ccccc3Sc3ccc(S(=O)(=O)N(C)C)cc32)CC1,-0.8,-0.7,52.4*,-2.7,-93.8*,4.7
CN1CCN(C(=O)C2=C[C@@H](c3ccccc3)C[C@@H](OCCCCO)O2)CC1,-3.6,-0.6,-1.6,-2.1,-3.2,-0.1
COc1cc(C)c(Cl)cc1S(=O)(=O)N1CCCC1,-7.2,-4.0,0.8,-15.1,-34.4*,-0.2
Cc1cc(-n2c(SCC(=O)NCC3CCCO3)nc3ccsc3c2=O)ccc1F (stereo unspecified),/,/,/,-4.1,/,/
O=C(Nc1ccc(F)cc1)c1cn(-c2ccccc2)nn1,/,/,/,-8.2,/,/
CCOC(=O)N1CCC(N2Cc3cccc(C(=O)Nc4ccc(CC)cc4)c3C2=O)CC1,-1.4,3.4,1.1,-2.7,-2.5,0.8
Cc1cc(O)c(C(C)C)cc1NC(=O)Nc1ccc([N+](=O)[O-])cc1,/,/,/,1.2,/,/
O=C1CCCC2=C1C(c1ccc(O)c(O)c1)c1c(ccc3ncccc13)N2 (stereo unspecified),-0.6,5.2,0.7,16.8,32.4,-0.8
O=C(N/N=C/c1ccco1)C1(O)c2ccccc2-c2ccccc21,-1.4,-1.0,1.5,-0.4,11.9,-0.1
CCOCCCNC(=S)N1CCCN(c2nc3cc(C)c(C)cc3cc2C#N)CC1,-2.8,3.9,0.1,1.8,-32.6*,-0.7
Cc1ccc(NC(=O)Cc2noc3ccccc23)nc1,-0.1,26.6,2.3,-8.3,-32.5*,0.6
